Compounds with a hit are over-represented: about 3.5% of the library has one in this group of screens.
MITF primary – inhibitors of human MITF; O75030; AlphaScreen MITF homodimerization, bead proximity signal; inhibition, % at 2.6 µM; 650,000 compounds, 0.91% hits; in the data active = inhibition above about 50%
Target sequence (O75030 whole entry, looked up): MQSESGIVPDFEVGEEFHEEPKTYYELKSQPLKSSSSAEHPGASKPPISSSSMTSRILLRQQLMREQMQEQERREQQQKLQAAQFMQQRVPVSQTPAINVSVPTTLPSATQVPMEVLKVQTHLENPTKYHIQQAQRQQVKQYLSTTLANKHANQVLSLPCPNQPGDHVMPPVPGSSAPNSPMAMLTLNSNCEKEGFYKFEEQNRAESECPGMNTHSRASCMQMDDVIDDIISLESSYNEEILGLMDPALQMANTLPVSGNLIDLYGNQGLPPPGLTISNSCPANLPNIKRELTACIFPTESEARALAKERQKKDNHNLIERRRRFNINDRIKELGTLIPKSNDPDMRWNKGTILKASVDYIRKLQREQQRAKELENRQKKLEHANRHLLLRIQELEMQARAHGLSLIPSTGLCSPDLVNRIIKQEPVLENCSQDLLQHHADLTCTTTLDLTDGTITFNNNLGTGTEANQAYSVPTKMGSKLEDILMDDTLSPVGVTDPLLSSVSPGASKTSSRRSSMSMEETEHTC
TEAD-YAP block – TEAD-YAP interaction inhibition; inhibition, % at 9.12 µM; AID 1259422; HEK-TIYL cells, TEAD-Gal4/YAP UAS-luciferase luminescence; 640,000 compounds, 1.4% hits; in the data active = inhibition above about 32%
GPR151 ag – activators of human GPR151 | activation, % at 11.2 µM | PathHunter beta-arrestin GPR151 cells, luminescence | 650,000 compounds, 1% hits | AID 1508602; in the data active = activation above about 4.9%
FBW7 activator – human FBW7 E3 ligase activation, primary screen | Q969H0 | AlphaScreen FBW7–phospho-cyclin E peptide binding, activator screen | normalized activity (activation), % at 26.1 µM | 650,000 compounds, 0.13% hits | AID 1259310; in the data active = normalized activity above about 1.9%;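 note: purified mutant Fbw7 with reduced substrate affinity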
Each line names hits and unclear results; the compound was inactive in the other large screens.

CCOCCCNC(=O)C(NC(=O)c1ccc(Cl)c([N+](=O)[O-])c1)C(C)C (stereo not given)	none
CCCCOc1ccc(S(=O)(=O)N2CCSC2c2ccc([N+](=O)[O-])cc2)cc1 (stereo not given)	none
Cc1nc2ncnn2c(NCc2ccc(F)cc2)c1C	TEAD-YAP block 45
Cc1nn(C(C)C(=O)NCCCN2CCCC2=O)c(=O)c2c1sc1ccccc12 (stereo not given)	none
CC1CN(CCOc2ccc(Cl)cc2Cl)CC(C)O1 (stereo not given)	none
COC(=O)C1=C(C)NC(=O)NC1c1cc(OC)c(O)c([N+](=O)[O-])c1 (stereo not given)	none
Cc1ccnc(NC(=O)Cn2ncc3c2-c2cc(C)ccc2OC3)c1	none
NS(=O)(=O)c1ccc(NC(=O)COc2ccc(Br)cc2Cl)cc1	none
CCn1nc(C)cc1C(=O)N(CC1CCCO1)c1nc2cc(C)cc(C)c2s1 (stereo not given)	TEAD-YAP block 41
O=C(CCCCCc1ccccc1)c1nc2ncccc2o1	none (no result: TEAD-YAP block, FBW7 activator)
Cc1ccc(-c2csc(NC(=O)c3ccc(S(=O)(=O)N4CCc5ccccc5C4)cc3)n2)o1	TEAD-YAP block 45
COc1ccc(CNc2ccnc3c(-c4ccccc4)cnn23)cc1	FBW7 activator 1.9
Cc1cc(C(=O)NNC(=O)C(O)(c2ccccc2)c2ccccc2)cs1	FBW7 activator 1.9
CC(C)(C)c1ccc(-c2nc3ccccc3c(=O)o2)cc1	TEAD-YAP block 53
CN(C)/C=C1/S/C(=N/S(=O)(=O)c2ccccc2)N(C2CCCCC2)C1=O	FBW7 activator 2.5
COC(=O)c1ccc(Nc2cc(C)nc3ccc(Cl)cc23)cc1	TEAD-YAP block 49
CNC(=O)c1cc(Cl)c(OC)c(OC)c1	none
O=C1NC(=O)N(c2cccc(Cl)c2)C(=O)/C1=C/c1ccc([N+](=O)[O-])o1	MITF primary 75
CCCNc1ccnc(-c2c(C)nn(C)c2C)n1	none
Cc1ccccc1NC(=O)COc1ccccc1C=O	none
O=C(O)c1ccc(/C=N/NC(=O)c2cc(-c3cccs3)[nH]n2)cc1	none
O=c1[nH]c(-c2ccccc2O)nc2sc3c(c12)CCCC3	none
CN1CCC(=NNC(=O)c2c[nH]c3ccccc23)CC1	none
Cc1nc(Nc2cc(Nc3ccccn3)c(C(F)(F)F)cn2)cc(-c2cncnc2)n1	TEAD-YAP block 32
COc1ccc(C(=O)N/N=C/c2ccc(O)c(O)c2)cc1Br	none
COc1cccc(-c2cn3cc(-c4ccc(F)cc4)nc3n2C)c1	TEAD-YAP block 70
CC1CCN(Cc2cc(COC(C)C)c3cccnc3c2O)CC1	MITF primary 85.4
CC(C)N(CCNC(=O)c1csc(-c2cccc(N)c2)n1)C(C)C	none
O=C(Nc1ccc2c(c1)N(C(=O)C1CCCO1)CC2)c1cc2ccccc2oc1=O (stereo not given)	TEAD-YAP block 57
CCC(c1nnnn1C(C)(C)C)N1CCN(c2nc3ccccc3s2)CC1 (stereo not given)	none
COc1ccc(N2CCN(C(C)CC(=O)O)CC2)cc1 (stereo not given)	MITF primary 72
CC(C)N(CCNc1nc(Nc2ccncc2)nc2c1ncn2-c1ccsc1)C(C)C	none
COc1ccc(/C=N/NC(=O)c2cc(-c3ccc(C)o3)[nH]n2)cc1	none
Nc1[nH]ncc1-c1ccc(NC(=O)C2COc3ccc(F)cc3C2)cc1 (stereo not given)	TEAD-YAP block 46.9
Cc1ccccc1OCC(=O)Nc1ncc(Cc2ccc(F)cc2)s1	TEAD-YAP block 51
COc1ccc(-c2ccc(OCCNS(=O)(=O)c3cc(C)ccc3OC)nn2)cc1	none
CC(C)c1nnc(C2CCN(C(=O)NCc3cccc4ccccc34)CC2)o1	FBW7 activator 2.0
CC(C)(C)c1ccc(/C=C2\SC(N3CCOCC3)=NC2=O)cc1	none
CC(=O)N(C1=C(N2CCCCC2)C(=O)c2ccccc2C1=O)c1ccccc1C	TEAD-YAP block 36.4
COc1ccccc1NC(=O)CSc1nnc(C(F)(F)F)o1	none
COc1cc2c(-c3ccccc3Cl)nc3c(c(C)nn3-c3ccccc3)c2cc1OC	TEAD-YAP block 40
CCOC(=O)C(C)n1cnc2sc(C)c(-c3ccc(C)c(C)c3)c2c1=O (stereo not given)	none
COc1cc(OC)cc(C(=O)c2ccc(C(=O)Nc3cc(C(C)C)c(O)cc3C)cc2)c1	TEAD-YAP block 47
Cc1ccc2c(c1)C1(NN=C(c3ccccc3O)S1)C(=O)N2 (stereo not given)	TEAD-YAP block 54
O=C(CCCC(=O)N(CC(=O)NC1CCCCC1)Cc1ccccc1)Nc1ccccn1	none
COc1cc2nc(NCCCN3CCCCC3)n3nc(-c4cccnc4)nc3c2cc1OC	TEAD-YAP block 37
NC(=O)c1ccccc1Nc1nc(Nc2ccc(N3CCOCC3)c(Cl)c2)ncc1Cl	none
CCOC(=O)C1CCN(c2ccc([N+](=O)[O-])cc2C(=O)Nc2cc(OC)cc3cccnc23)CC1	FBW7 activator 2.1
O=C(Nc1cccc(C(F)(F)F)c1)c1cc([N+](=O)[O-])ccc1Cl	TEAD-YAP block 52
CCc1ccccc1NC(=O)CCCN1C(=S)NC(C)(C)CC1C (stereo not given)	none
Cc1cc(C)cc(NC(=O)C2C3C=CC4(O3)C2C(=O)N(CCN2CCCCC2C)C4C(=O)NC2CCCC(C)C2C)c1 (stereo not given)	none
Cc1ncn(-c2ccc(Nc3nccc(-c4cc(C#N)cc(NC(C)C)c4)n3)cc2)n1	none
COc1ccc(/C=C/C(=O)Nc2nc(-c3ccc(F)cc3)cs2)cc1OC	TEAD-YAP block 57
CCN1C(=O)/C(=C\c2cc(C)n(-c3ccc(Cl)cc3)c2C)C(C(=O)OC)=C1C	FBW7 activator 7.3
CCOc1ccc(NC(=O)c2ccc(F)c(S(=O)(=O)N(Cc3ccco3)CC3CCCO3)c2)cc1 (stereo not given)	TEAD-YAP block 46.2
O=C(CNc1ccc2ccccc2c1)N/N=C/c1ccc(O)cc1O	TEAD-YAP block 40
N=c1sc2c(n1CC(=O)c1ccc(Cl)cc1)CCCC2	TEAD-YAP block 37
CCn1cc(-c2ccc3cnc(Nc4ccc(-n5cnc(N6CCOCC6)n5)cc4)nc3c2Cl)cn1	none
Cc1cc(OS(=O)(=O)c2ccc(F)cc2)c(C)cc1CN1CCOCC1	none
COc1cccc(OC)c1C(=O)Nc1c(C)n(C)n(-c2ccccc2)c1=O	none
C/C(=C\C(=O)N1CCN(C)CC1)C(=O)O	none
CCOC(=O)CSc1nc2ccccc2[nH]1	none
CCC(C)c1ccccc1OCC(O)CN1CCCCC1 (stereo not given)	none
CCOc1ccccc1NC(=O)COc1ccc(F)cc1	none
COc1cc(C(=O)Nc2cc(C(=O)Nc3cccc(C(F)(F)F)c3)ccc2N2CC3CC(C2)c2cccc(=O)n2C3)cc(OC)c1OC (stereo not given)	none
Cc1ccc(C(=O)Nc2nc(Cl)c(C#N)s2)cc1	TEAD-YAP block 70.6
CCOc1cc([N+](=O)[O-])c2[nH]c(C(=O)O)c(C)c2c1	TEAD-YAP block 45
